The values that follow come from PubChem BioAssay.

The target of assay [1] is Albumin (Bos taurus) (UniProt P02769). The assay is described as follows: bovine serum albumin binders on microarray, profiling panel, artefact control for SMM control protein annotation, biochemical, small-molecule microarray, Alexa647 label, 635/667 nm fluorescence (AID 1118).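 Also: score merges 667 nm emission intensity and signal-to-noise per printed compound spot.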 Conditions: BSA-A647 binding, fluorescence 635 nm, higher = more signal.
Albumin (Bos taurus), sequence (P02769 whole entry, looked up): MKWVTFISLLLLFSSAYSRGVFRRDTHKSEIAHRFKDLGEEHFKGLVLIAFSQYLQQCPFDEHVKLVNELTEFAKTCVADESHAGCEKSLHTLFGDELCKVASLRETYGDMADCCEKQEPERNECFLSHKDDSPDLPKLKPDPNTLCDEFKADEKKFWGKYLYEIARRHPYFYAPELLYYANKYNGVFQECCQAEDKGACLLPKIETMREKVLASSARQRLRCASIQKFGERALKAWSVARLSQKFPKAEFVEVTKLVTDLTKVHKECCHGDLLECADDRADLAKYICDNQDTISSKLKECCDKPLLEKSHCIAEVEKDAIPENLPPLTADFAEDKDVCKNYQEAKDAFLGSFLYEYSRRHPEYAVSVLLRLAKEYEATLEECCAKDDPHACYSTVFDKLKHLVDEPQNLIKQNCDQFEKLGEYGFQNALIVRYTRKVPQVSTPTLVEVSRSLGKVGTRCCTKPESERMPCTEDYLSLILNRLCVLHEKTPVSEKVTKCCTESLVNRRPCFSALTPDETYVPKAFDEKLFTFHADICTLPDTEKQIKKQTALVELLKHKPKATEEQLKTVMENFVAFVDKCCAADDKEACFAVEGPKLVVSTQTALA
The nature of assay [2]: small-molecule microarray binders of probe aXIP, primary screen, biochemical, NeuroSMM set, 635/667 nm fluorescence (AID 1119).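 Also: probe is the protein aXip251-270 applied at 1 µg/mL to compound-printed slides; binding of probe to printed compounds measured as 667 nm fluorescence plus signal to noise.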 Conditions: higher = more signal, called active from +8 up or from −8 down.
Assay [3] is described as follows: small-molecule binders of probe aNOTCH3, primary screen, biochemical, small-molecule microarray, 635/667 nm fluorescence (AID 1120).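 Also: probe is a biotin-tagged antibody raised against NOTCH3 rather than NOTCH3 protein; score merges spot fluorescence near 667 nm with spot signal to noise.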 Conditions: higher = more signal.
Assay [4] in a line: small-molecule binders of probe aNOTCH2, primary screen, biochemical, small-molecule microarray, 635/667 nm fluorescence (AID 1121).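 Also: score merges feature fluorescence read at 667 nm with its signal to noise.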 The following applies: higher = more signal.
Assay [5] addresses Carbonic anhydrase 2 (Homo sapiens) (UniProt P00918). The assay is described as follows: CAII small-molecule binders, profiling panel, biochemical, small-molecule microarray, Alexa647-labelled CAII (AID 1122). The following applies: CAII-A647 binding fluorescence, higher = more signal.
Assay [6] can be described thus: COS7 lysate on small-molecule microarray, probe aHis, 635 nm (AID 1123).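 Also: z-score combines 667nm fluorescence intensity with signal-to-noise per printed compound spot.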 Conditions: COS7 cell lysate, fluorescence, higher = more signal.
Assay [7] is described as follows: compound binding in COS7 lysate, probe aLAP1, primary screen, cell lysate, small-molecule microarray (AID 1124).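 Also: lysate comes from COS7 cells expressing LAP1 and is applied at 0.3 µg/mL; score merges spot fluorescence near 667 nm with signal-to-noise over triplicate slides.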 Conditions: probe aLAP1, fluorescence, higher = more signal.
Assay [8] relates to Sam68 (KHDRBS1). The assay is described as follows: Sam68 small-molecule binders, primary screen, biochemical, small-molecule microarray, 635 nm fluorescence (AID 1125).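 Also: score merges 667 nm channel intensity with signal to noise over triplicate slides.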 The following applies: small-molecule microarray binding, higher = more signal.
The subject of assay [9] is Chordin-like protein 2 (CHRDL2). Briefly: CHRDL2 small-molecule binders, primary screen, biochemical, small-molecule microarray, 635 nm fluorescence (AID 1126).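 Also: printed compound slides probed with Chrdl2 protein at 4 µg/mL for 1 h at 4 C; score merges 667 nm emission intensity with signal to noise over three replicate slides.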 The following applies: small-molecule microarray binding, fluorescence 635 nm; higher = more signal.
For assay [10], the target named is Concanavalin-A (Canavalia ensiformis) (UniProt P02866). Briefly: ConA small-molecule binders, primary screen, artefact control for SMM control protein annotation, biochemical, small-molecule microarray, Alexa647 label, 635 nm (AID 1127).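 Also: z combines 667 nm emission intensity with signal-to-noise across three replicate slides.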 Conditions: ConA-A647 binding fluorescence, higher = more signal.
Concanavalin-A (Canavalia ensiformis), sequence (P02866 whole entry, looked up): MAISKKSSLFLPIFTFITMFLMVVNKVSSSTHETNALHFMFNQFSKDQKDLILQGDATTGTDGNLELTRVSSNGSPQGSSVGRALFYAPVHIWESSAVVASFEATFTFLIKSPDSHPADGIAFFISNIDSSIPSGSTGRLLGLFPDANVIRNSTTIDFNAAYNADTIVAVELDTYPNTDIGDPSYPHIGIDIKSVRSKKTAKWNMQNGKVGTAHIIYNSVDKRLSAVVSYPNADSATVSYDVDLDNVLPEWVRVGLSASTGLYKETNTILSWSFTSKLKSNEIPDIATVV
Assay [11] can be described thus: anti-His antibody binders, primary screen, artefact control for SMM control protein annotation, biochemical, small-molecule microarray, 635 nm fluorescence (AID 1128).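 Also: score merges feature fluorescence with signal-to-noise for each printed compound spot.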 The following applies: anti-His Alexa647 antibody binding, higher = more signal.
Assay [12] relates to Human papillomavirus type 1a E7 protein (residues 1-88). The assay is described as follows: HPV1a E7 small-molecule binders, primary screen, biochemical, small-molecule microarray, residues 1-88, 635 nm (AID 1129). Conditions: small-molecule microarray binding, fluorescence 635 nm; higher = more signal.
For assay [13], the target named is Focal adhesion kinase 1 (Homo sapiens) (UniProt Q05397). The assay is described as follows: small-molecule microarray binders of FAK, primary screen, biochemical, 635/667 nm fluorescence, BSA, DTT (AID 1130).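 Also: composite of spot emission at 667 nm and signal to noise over triplicate slides.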 Conditions: PTK2 binding, 635 nm fluorescence, higher = more signal.
Focal adhesion kinase 1 (Homo sapiens), sequence (Q05397 whole entry, looked up): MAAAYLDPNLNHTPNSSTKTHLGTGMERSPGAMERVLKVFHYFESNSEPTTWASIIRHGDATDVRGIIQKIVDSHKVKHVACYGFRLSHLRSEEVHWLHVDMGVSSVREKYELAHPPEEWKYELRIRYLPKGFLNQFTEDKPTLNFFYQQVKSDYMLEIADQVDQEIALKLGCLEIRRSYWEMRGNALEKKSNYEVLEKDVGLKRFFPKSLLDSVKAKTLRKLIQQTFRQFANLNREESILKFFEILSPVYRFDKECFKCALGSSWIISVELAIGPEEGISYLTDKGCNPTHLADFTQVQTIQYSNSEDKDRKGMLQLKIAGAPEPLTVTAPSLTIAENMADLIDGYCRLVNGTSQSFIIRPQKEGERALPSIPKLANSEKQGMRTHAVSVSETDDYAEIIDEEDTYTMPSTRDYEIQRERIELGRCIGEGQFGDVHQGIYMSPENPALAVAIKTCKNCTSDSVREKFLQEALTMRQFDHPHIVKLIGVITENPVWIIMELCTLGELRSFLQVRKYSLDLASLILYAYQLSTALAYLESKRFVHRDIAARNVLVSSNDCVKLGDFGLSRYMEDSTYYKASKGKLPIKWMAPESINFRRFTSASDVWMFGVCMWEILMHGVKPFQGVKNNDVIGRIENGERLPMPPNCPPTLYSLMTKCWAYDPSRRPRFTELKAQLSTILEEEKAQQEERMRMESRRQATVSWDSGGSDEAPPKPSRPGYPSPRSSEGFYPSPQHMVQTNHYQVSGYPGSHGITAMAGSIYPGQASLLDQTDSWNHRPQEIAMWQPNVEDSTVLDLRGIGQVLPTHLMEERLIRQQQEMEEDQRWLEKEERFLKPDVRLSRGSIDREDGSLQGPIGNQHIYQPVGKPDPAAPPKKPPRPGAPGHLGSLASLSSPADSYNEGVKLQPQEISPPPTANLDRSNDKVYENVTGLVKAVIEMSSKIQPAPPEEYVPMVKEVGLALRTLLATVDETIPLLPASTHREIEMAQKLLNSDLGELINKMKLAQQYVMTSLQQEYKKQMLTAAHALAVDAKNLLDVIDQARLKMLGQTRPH
The subject of assay [14] is Fibrinogen (Alexa647-labelled). The assay is described as follows: fibrinogen binders on compound microarrays, profiling panel, artefact control for SMM control-protein annotation, biochemical, small-molecule microarray, 635/667 nm fluorescence (AID 1131).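 Also: z-score merges 667 nm fluorescence with per-spot signal-to-noise over triplicate slides.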 The following applies: fibrinogen-A647 binding fluorescence, higher = more signal.
The target in assay [15] is Follistatin (Homo sapiens) (UniProt P19883). Briefly: follistatin binders on small-molecule microarrays, primary screen, biochemical, small-molecule microarray, 635/667 nm fluorescence (AID 1132). Conditions: FST binding, 635 nm fluorescence, higher = more signal.
Follistatin (Homo sapiens), sequence (P19883 whole entry, looked up): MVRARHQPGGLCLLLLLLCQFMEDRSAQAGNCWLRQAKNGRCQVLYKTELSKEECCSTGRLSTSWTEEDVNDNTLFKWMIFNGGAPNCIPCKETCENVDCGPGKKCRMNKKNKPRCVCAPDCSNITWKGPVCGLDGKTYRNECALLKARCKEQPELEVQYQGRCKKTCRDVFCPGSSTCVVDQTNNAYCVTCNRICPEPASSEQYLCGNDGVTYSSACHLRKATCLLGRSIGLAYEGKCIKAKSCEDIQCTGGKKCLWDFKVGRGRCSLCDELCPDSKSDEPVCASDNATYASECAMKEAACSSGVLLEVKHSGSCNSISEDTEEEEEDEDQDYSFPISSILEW
Assay [16] has as its target Fibroblast growth factor 2 (Homo sapiens) (UniProt P09038). Briefly: FGF2 binders on small-molecule microarrays, primary screen, biochemical, small-molecule microarray, 635/667 nm fluorescence (AID 1133). Conditions: small-molecule microarray binding, FGF2, fluorescence 635/667; higher = more signal.
Assay [17] is described as follows: mitochondrial membrane potential change in A549 cells, profiling panel, cell-based, JC-1 fluorescence, basal, 24 h, 100 nL (AID 1138).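 Also: A549 lung adenocarcinoma cells under basal conditions with no added stimulus; test concentration not given here.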 The following applies: higher = more signal.
Assay [18] has as its system Lefty1. Briefly: Lefty1 binders on small-molecule microarrays, primary screen, biochemical, small-molecule microarray, 635/667 nm fluorescence (AID 1139). The following applies: small-molecule microarray binding, fluorescence 635/667; higher = more signal.
Assay [19] relates to wheat germ agglutinin (Triticum aestivum), Alexa647-labelled. The assay is described as follows: wheat germ agglutinin binders on compound microarrays, profiling panel, artefact control for SMM control-protein annotation, biochemical, small-molecule microarray, 635/667 nm fluorescence (AID 1140).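 Also: score merges 667 nm feature emission with signal to noise over triplicate slides.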 Conditions: WGA-A647 binding, 635 nm fluorescence, higher = more signal.
Assay [20] concerns the target Luciferin 4-monooxygenase (Photinus pyralis) (UniProt P08659). Briefly: firefly luciferase enzyme inhibitors, primary screen, biochemical, luminescence, purified enzyme, 2006 set (AID 1141).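 Also: cell-free assay with purified firefly luciferase at 100 ng per well in PBS; test concentration not given here.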 The following applies: SteadyGlo luminescence, 30 min, higher = more signal, called active from +8 up or from −8 down.

The source made the active and inactive calls.

Luciferin 4-monooxygenase (Photinus pyralis), sequence (P08659 whole entry, looked up): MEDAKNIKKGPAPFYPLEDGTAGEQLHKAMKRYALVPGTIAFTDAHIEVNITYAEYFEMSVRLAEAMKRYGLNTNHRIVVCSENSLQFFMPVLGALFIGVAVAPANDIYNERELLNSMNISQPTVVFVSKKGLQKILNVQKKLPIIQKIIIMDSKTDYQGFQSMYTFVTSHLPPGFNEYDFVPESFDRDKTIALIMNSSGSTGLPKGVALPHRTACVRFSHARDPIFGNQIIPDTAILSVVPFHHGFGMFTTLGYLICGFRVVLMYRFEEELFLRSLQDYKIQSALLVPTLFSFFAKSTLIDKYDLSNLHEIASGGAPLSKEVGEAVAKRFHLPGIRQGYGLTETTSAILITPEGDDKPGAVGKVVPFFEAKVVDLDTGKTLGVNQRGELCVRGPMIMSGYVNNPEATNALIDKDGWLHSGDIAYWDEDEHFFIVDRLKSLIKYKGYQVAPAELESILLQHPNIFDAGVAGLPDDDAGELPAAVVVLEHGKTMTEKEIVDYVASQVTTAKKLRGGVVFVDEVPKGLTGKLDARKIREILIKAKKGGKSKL
Fibroblast growth factor 2 (Homo sapiens), sequence (P09038 whole entry, looked up): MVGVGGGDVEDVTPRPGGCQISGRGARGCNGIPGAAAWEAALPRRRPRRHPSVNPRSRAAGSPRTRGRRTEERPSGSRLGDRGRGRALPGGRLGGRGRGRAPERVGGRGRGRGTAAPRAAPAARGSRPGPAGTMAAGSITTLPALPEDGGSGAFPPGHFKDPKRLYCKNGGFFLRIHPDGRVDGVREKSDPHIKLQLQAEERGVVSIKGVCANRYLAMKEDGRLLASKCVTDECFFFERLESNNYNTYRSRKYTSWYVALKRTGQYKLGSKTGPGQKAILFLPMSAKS

As to `O=C1OCC=C[C@H]2OC34C=CCN(Cc5ccccc5)C(=O)[C@H]3N(CCO)C(=O)[C@@H]4[C@@H]12` (stereo not given in full), the composite z-score was 0.661 in [1]; -0.248 in [3]; -0.177 in assay [4]; 0.824 in [5]; 0.666 in assay [6]; -0.0963 in [7]. Further, the composite z-score in [8] was -0.72; in assay [9] it was -1.82; in assay [10], -0.403; in assay [11] it was -0.29; in assay [12], -0.766; in assay [13], -0.248. Moreover, the composite z-score is -1.04 in assay [14]; -0.0764 in [15]; -1.24 in assay [16]; 0.0323 in assay [18]; -0.0943 in assay [19]. Further, the composite Z-score in assay [2] is 0.383 (inactive). Also, the z-score is -0.0233 in assay [17] and -3.69 (inactive) in [20].

For `CO[C@H]1COC(=O)CC=C[C@H](C)[C@@H](OC)COC(=O)[C@H](Cc2ccccc2)NC(=O)CC=C[C@@H]1C`, the composite z-score was -2.12 in assay [1]; -0.132 in assay [3]; -0.0743 in [4]; -0.961 in [5]; -0.566 in assay [6]; -0.287 in [7]. Also, the composite z-score in [8] is -0.777; in assay [9], 1.46; in [10], -2.53; in [11] it was -1.1; in [12], -2.59; in [13], 0.264. The composite z-score was -1.23 in [14]; 1.42 in assay [15]; 1.34 in assay [16]; 1.59 in [18]; -0.324 in assay [19]. Moreover, the composite Z-score in assay [2] is 0.699 (inactive). The figures for the z-score in assay [17] and in assay [20] were 1.39 and -1.06 (inactive), respectively.

Regarding `COc1cc(CO)cc(I)c1O[C@H]1C=C(C(=O)NCCO)C[C@@H](NCCc2c[nH]c3ccccc23)[C@@H]1O`, the composite z-score is 0.544 in [1]; 0.124 in [3]; -0.121 in [4]; 0.412 in assay [5]; 0.414 in [6]; 0.128 in [7]. Also, the composite z-score in assay [8] was 1.12; in assay [9], 0.685; in assay [10] it was 0.649; in assay [11], 0.876; in [12], 0.579; in assay [13], -0.0981. Moreover, the composite z-score in [14] was 0.824; in assay [15] it was 0.792; in assay [16], 0.243; in assay [18] it was 0.28; in assay [19], 1.21. In addition, the composite Z-score in assay [2] is 0.256 (inactive). The z-score is 0.898 in assay [17] and 0.47 (inactive) in [20].

Turning to `O=C(CS)NCCCCCCNC(=O)[C@@H]1C[C@@H]2C(=O)N[C@@H](Cc3ccccc3)C(=O)N2[C@@H]1c1ccc(O)cc1`, the composite z-score in assay [1] was -0.318; in assay [3] it was -0.128; in assay [4] it was -0.168; in [5], 0.636; in [6], 2.87; in assay [7] it was 1.47. Moreover, the composite z-score in assay [8] worked out at 1.28; in assay [9], 0.976; in [10], 0.938; in [11] it was 2.75; in assay [12], 1.24; in [13] it was 0.874. Also, the composite z-score in assay [14] was determined as 0.255; in assay [15], 1.38; in assay [16] it was 1.73; in [18], 1.48; in assay [19], 0.072. Further, in assay [2], the composite Z-score was 1.1 (inactive). In addition, the z-score is -1.39 in assay [17] and -0.663 (inactive) in [20].

As for `Cc1ccccc1C(O)C1C=CC2C(=O)N(c3ccccc3)C(=O)C2N1Nc1ccc(C#N)cc1` (stereo not given), the composite z-score amounted to 1.04 in assay [1]; 0.841 in assay [3]; 0.417 in assay [4]; 0.652 in [5]; 2.87 in [6]; 1.37 in [7]. Moreover, the composite z-score in [8] worked out at 1.31; in assay [9], 0.632; in assay [10] it was 1.18; in assay [11] it was 2.68; in assay [12], 1.21; in assay [13] it was 0.842. For the same compound, the composite z-score in assay [14] was 0.523; in assay [15], 0.683; in assay [16] it was 0.302; in [18], 0.0979; in [19], 1. Also, the composite Z-score in assay [2] is 1.4 (inactive). The z-score in assay [17] is -0.638; in assay [20], -1.33 (inactive).
